Calls of active or inactive are those of the source. Calls come from the whole dose curve; as a rule, active = well fitted curve in the direction sought with a large enough effect in the repeat runs; inconclusive = weak or mixed curves; inactive = flat fitted curve, though single readings scatter.
% is set by controls: 0 for no effect and ±100 for the full control effect.

The experiment in a line: qHTS assay to test for compound auto fluorescence at 590 nm (red) in HepG2 cell free culture (AID 720684). To be noted: cell-free medium autofluorescence, red 540/590 nm; series mostly up to 46 µM; fluorescence, % of Rose Bengal: at the top concentration. The text has this: U.S. Tox21 Program National Center for Advancing Translational Sciences [NCATS] NIH Chemical Genomics Center [NCGC] U.S. Environmental Protection Agency [EPA] National Institutes of Environmental Health Sciences [NIEHS] National Toxicology Program [NTP] U.S. Food and Drug Administration [FDA] Tox21 Assay Overview: Compound auto fluorescence often interferes with screening of the compound library against various biological targets and signaling pathways. Some of these compounds may have fluorophoric properties. Such properties may interfere with the assay outputs resulting in false positives and/or negatives. To decrease such complications and ensure the compound activities are relevant in terms of biological response, the Tox21 10K compound library was screened for auto fluorescence. From the fluorophores used as reporter signals in our screening assays, the auto fluorescence equivalencies of compounds against three fluorophores have been evaluated: Triamterene, Fluorescein and Rose Bengal sodium for blue, green and red fluorescence, respectively. The fluorescence intensities were measured using Excitation/Emission wavelengths at 405/460nm, 485/535nm and 540/590nm for blue, green and red labels, respectively. This assay includes the red fluorescence data.
Tox21 Assay Protocol Summary: 5 uL of culture medium (MEM containing 10% FBS) per well was dispensed into black wall/clear bottom 1536-well plates using a Multidrop Combi Dispenser (ThermoFisher Scientific, Waltham, MA). After 23 nL compound or DMSO vehicle was transferred into assay plate by a pintool work station (Kalypsys, San Diego, CA), fluorescence intensities in the assay plates were measured by an Envision (PerkinElmer, Shelton, CT) plate reader using three labels for measuring blue, green and red fluorescence at […] 460, 535 and 590nm respectively.
Background: In qHTS, concentration-response curves come from the screen itself.
Turning to `O=C1CCC(c2ccccc2)(C2CCN(Cc3ccccc3)CC2)C(=O)N1` (stereo not given), the “fluorescence, % of Rose Bengal” value is -0.0367% (inactive).
Same read-out and setting: the value for `CC(C)CCC[C@@H](C)[C@H]1CC[C@H]2[C@@H]3CC=C4C[C@@H](O)CC[C@]4(C)[C@H]3CC[C@]12C` was 0.0094% (inactive).
For the molecule `CC(C)=CCC/C(C)=C/CC/C(C)=C/CC/C=C(\C)CC/C=C(\C)CCC=C(C)C`, the result was inactive.
In the case of `CN[C@@H]1[C@@H](O[C@H]2O[C@H](CO)[C@@H](N)[C@H](O)[C@H]2O)O[C@H]2C[C@@H](N)[C@@H](O[C@H]3[C@H](O)[C@@H](O)[C@H](N)C[C@@H]3N)O[C@@H]2[C@@H]1O`, the “fluorescence, % of Rose Bengal” value is 0.565% [at 18.6 µM] (inactive).
Still for that read-out and setting: to `c1ccc2c(c1)OCC(CN1CCCCC1)O2` (stereo not given) belongs -0.696% (inactive).
On the same count and under the same terms, to `COc1c(Br)cc(Br)c(C)c1Br` belongs -0.197% [at 91.3 µM] (inactive); to `COc1cccc(-c2ccc(/C=C\CN3CCCCCC3)cc2Cl)c1`, -0.0465% [at 91.3 µM] (inactive).
Still for that read-out and setting: to `NC(=O)c1cc[n+](CC2=C(C(=O)O)N3C(=O)[C@@H](NC(=O)C(c4ccccc4)S(=O)(=O)[O-])[C@H]3SC2)cc1` (stereo not given in full) belongs 0.615% [at 18.6 µM] (inactive); to `C=N[C@@H](C(=O)N[C@@H]1C(=O)N2[C@@H]1SC(C)(C)[C@@H]2C(=O)O)c1ccccc1`, -0.0014% (inactive).
`Cc1cc(=O)c(C(=O)N[C@@H](C(=O)N[C@@H]2C(=O)N3C(C(=O)O)=C(CSc4nnnn4C)CS[C@H]23)c2ccc(O)cc2)c[nH]1`: the “fluorescence, % of Rose Bengal” value is -0.323% (inactive).
Still for that read-out and setting: to `C=CC[N+]1([C@H]2C[C@H]3[C@@H]4CC[C@H]5C[C@H](O)[C@@H](N6CCOCC6)C[C@]5(C)[C@H]4CC[C@]3(C)[C@H]2OC(C)=O)CCCC1` belongs 0.0605% (inactive); to `NC(=O)C1c2ccccc2CCc2ccccc21`, 0.0761% (inactive).
Same read-out and setting: the value for `Oc1ccc(Cl)c2c1CCC2` was -0.0013% (inactive); that for `CC(=O)OCC(=O)[C@@]1(O)CC[C@H]2[C@@H]3CCC4=CC(=O)CC[C@]4(C)C3=CC[C@@]21C` was 0.157% (inactive).
Regarding `NCCCC[C@H](NC(=O)[C@@H]1CCCN1C(=O)[C@@H]1CSSC[C@H](N)C(=O)N[C@@H](Cc2ccc(O)cc2)C(=O)N[C@@H](Cc2ccccc2)C(=O)N[C@@H](CCC(N)=O)C(=O)N[C@@H](CC(N)=O)C(=O)N1)C(=O)NCC(N)=O`, the result was inactive.
As to `CC1=C(/C=C/C(C)=C/C=C/C(C)=C/C=C/C=C(C)/C=C/C=C(C)/C=C/C2=C(C)CCCC2(C)C)C(C)(C)CCC1`, the “fluorescence, % of Rose Bengal” value is 0.168% (inactive).
As for `C=CC[N@@+]12CC[C@@]34c5ccccc5N5/C=C6/[C@H]7C[C@H]8[C@@]9(CC[N@@+]8(CC=C)C/C7=C/CO)c7ccccc7N(/C=C(/[C@@H](C[C@@H]31)/C(=C\CO)C2)[C@H]54)[C@@H]69`, the “fluorescence, % of Rose Bengal” value was -0.0327% [at 18.6 µM] (inactive).
The same measure, in the same setting: the value for `CCC(C)(C)c1ccc(CC(C)CN2C[C@@H](C)O[C@@H](C)C2)cc1` (stereo not given in full) was -0.0068% (inactive); that for `CC(C)(C)C(=O)OCC(=O)[C@H]1CC[C@H]2[C@@H]3CCC4=CC(=O)CC[C@]4(C)[C@H]3CC[C@]12C` was -0.0077% (inactive).
Same read-out and setting: the value for `S=C1NC=NC2N=CNC12` (stereo not given) was -0.101% [at 91.3 µM] (inactive).
Take `O=C(N[C@H](CO)[C@H](O)c1ccc([N+](=O)[O-])cc1)C(Cl)Cl`: the molecule was classed as inactive.
`O=C1c2ccccc2C(=O)C1c1ccc(F)cc1`: the “fluorescence, % of Rose Bengal” value was -0.0523% (inactive).
On the same count and under the same terms, the value for `CC1(C)S[C@@H]2[C@H](N3C(=O)C(c4ccccc4)NC3(C)C)C(=O)N2[C@H]1C(=O)O` (stereo not given in full) was -0.186% (inactive); that for `CC(=O)Nc1ccc(OC(C)=O)cc1` was -0.0223% (inactive).
In the case of `CCCCC[C@H](O)/C=C/[C@@H]1[C@@H](C/C=C\CCCC(=O)O)[C@@H](O)C[C@H]1O`, the molecule was called inactive.
Consider `C[S+](CC[C@H](N)C(=O)O)C[C@H]1O[C@@H](n2cnc3c(N)ncnc32)[C@H](O)[C@@H]1O` (stereo not given in full), for which the outcome was inactive.
Regarding `NCc1cccc(C2CCN(C(=O)c3ccc(C#Cc4ccccc4F)o3)CC2)c1`, the “fluorescence, % of Rose Bengal” value is -0.0996% [at 91.3 µM] (inactive).
With `COc1cc2c(cc1O)CCN[C@]21CS[C@@H]2c3c(OC(C)=O)c(C)c4c(c3[C@H](COC1=O)N1[C@@H]2[C@H]2c3c(cc(C)c(OC)c3O)C[C@@H]([C@@H]1O)N2C)OCO4`, the molecule was called inactive.
For `CCCCCCCCCC(=O)NO`, the result was inactive.
As for `N[C@H](CO)C(=O)O`, the “fluorescence, % of Rose Bengal” value is -0.0964% (inactive).
On the same count and under the same terms, to `N[C@@H](Cc1ccc(O)c(O)c1)C(=O)O` belongs -0.137% (inactive).
The same measure, in the same setting: to `CSCCC(N)C(=O)O` (stereo not given) belongs 0.679% (inactive); to `O=C1CC[C@@H](C(=O)N[C@H]2C[C@@H]2c2ccccc2)N1`, 0.025% (inactive).
For the molecule `CN=C(N)NCCC[C@H](N)C(=O)O`, the outcome was inactive.
With `c1ccc(-c2ccc(C(c3ccccc3)n3ccnc3)cc2)cc1` (stereo not given), the “fluorescence, % of Rose Bengal” value was 0.0636% (inactive).
On the same count and under the same terms, the value for `O=C[C@H](O)[C@@H](O)[C@@H](O)[C@H](O)CO` was -0.0275% (inactive).
`CC(=O)N(C)C`: the call was inactive.
The same measure, in the same setting: the value for `CSCC[C@H](NC(=O)[C@H](Cc1ccc(OS(=O)(=O)O)cc1)NC(=O)[C@@H](N)CC(=O)O)C(=O)NCC(=O)N[C@@H](Cc1c[nH]c2ccccc12)C(=O)N[C@@H](CCSC)C(=O)N[C@@H](CC(=O)O)C(=O)N[C@@H](Cc1ccccc1)C(N)=O` was “inactive”.
On to `CC(C)C[C@@H](NC(=O)[C@@H](O)[C@H](N)Cc1ccccc1)C(=O)O`, for which the “fluorescence, % of Rose Bengal” value is 0.166% (inactive).
In the case of `OCC1(CO)COC(C(Cl)(Cl)Cl)OC1`, the “fluorescence, % of Rose Bengal” value was 0.0135% (inactive).
